# Measurements from the supplement of paper PMC8728848.
# This is one part of a sample in which the strongest signals are shown more often than they occur.
# Test system: Man(a1-2)Man(a1-2)Man(a1-3)Man
# Assay: glycan array binding signal (z-score within array); higher = stronger binding
# Settings: glycan notation: IUPAC condensed, linker removed
# Summary of the method: (§1)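 Arrays were curated from the Consortium for Functional Glycomics database, 3228 in total, and kept only where the protein sequence was available. Binding is expressed as a within-array Z-score. This score was averaged across arrays of the same protein sequence at different concentrations or buffers and across linkers, and negative values can be read as non-binding.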
# Chain of Avaren (Actinomycete K97) (chain, as listed by the source): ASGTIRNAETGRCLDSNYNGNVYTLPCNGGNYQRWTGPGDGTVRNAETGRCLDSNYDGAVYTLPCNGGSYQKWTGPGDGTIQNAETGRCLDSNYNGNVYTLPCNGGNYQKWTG
# Chain of Neurocan (Homo sapiens), O14594 (O14594 other isoform, or with tags, fused parts or gaps): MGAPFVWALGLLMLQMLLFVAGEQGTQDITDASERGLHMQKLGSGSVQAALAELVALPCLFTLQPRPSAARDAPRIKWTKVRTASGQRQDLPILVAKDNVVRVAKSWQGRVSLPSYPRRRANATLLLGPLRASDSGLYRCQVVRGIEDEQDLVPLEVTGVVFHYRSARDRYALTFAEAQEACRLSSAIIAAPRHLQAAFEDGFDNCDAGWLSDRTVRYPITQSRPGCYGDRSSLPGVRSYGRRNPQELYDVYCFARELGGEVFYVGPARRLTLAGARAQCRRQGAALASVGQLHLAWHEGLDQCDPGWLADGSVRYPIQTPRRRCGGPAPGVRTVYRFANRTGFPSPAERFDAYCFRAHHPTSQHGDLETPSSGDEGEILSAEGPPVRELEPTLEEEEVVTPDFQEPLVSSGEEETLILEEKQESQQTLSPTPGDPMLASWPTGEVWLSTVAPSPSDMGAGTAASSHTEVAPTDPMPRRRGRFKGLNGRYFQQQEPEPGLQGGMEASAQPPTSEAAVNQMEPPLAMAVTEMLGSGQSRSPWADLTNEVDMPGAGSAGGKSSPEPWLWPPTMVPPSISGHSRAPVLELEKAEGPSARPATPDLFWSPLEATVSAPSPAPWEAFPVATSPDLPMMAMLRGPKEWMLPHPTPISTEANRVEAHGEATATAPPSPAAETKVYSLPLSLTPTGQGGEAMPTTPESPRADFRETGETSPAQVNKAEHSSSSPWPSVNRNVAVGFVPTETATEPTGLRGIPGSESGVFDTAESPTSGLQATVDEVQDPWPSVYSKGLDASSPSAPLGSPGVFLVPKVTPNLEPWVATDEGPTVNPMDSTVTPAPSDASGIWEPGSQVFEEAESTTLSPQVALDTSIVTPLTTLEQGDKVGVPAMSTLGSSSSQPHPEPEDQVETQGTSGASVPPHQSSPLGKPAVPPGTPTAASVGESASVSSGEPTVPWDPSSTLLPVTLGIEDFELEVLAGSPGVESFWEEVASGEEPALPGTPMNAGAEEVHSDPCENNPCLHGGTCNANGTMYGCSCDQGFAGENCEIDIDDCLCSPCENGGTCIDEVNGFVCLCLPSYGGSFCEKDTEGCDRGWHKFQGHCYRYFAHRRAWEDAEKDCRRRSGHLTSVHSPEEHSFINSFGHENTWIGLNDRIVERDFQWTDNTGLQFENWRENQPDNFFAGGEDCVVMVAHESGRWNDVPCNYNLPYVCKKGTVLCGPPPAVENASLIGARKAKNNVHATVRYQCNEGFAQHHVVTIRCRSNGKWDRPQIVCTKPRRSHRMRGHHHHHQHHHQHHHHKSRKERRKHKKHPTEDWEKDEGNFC
# Chain of SRLC (Mus musculus), Q8VIF6 (Q8VIF6 other isoform, or with tags, fused parts or gaps): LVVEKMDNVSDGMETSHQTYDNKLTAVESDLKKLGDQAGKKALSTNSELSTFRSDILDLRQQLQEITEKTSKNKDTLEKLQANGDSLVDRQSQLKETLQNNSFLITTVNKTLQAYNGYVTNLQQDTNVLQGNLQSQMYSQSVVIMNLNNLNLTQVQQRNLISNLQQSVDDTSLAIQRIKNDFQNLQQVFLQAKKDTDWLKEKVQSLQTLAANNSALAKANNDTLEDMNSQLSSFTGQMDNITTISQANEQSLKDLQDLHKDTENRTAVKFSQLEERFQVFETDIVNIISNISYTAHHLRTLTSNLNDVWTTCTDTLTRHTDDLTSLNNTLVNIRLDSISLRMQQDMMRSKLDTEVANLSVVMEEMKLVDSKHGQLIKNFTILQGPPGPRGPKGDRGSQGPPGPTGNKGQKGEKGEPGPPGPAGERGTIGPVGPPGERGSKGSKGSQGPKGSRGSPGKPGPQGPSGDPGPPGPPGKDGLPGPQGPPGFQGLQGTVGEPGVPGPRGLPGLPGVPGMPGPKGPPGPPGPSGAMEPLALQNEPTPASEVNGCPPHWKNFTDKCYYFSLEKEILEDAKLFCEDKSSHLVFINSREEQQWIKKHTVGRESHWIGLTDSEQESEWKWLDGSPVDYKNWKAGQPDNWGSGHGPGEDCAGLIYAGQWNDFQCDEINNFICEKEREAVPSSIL
# Chain of C3b (Homo sapiens), P01024 (P01024 23-667): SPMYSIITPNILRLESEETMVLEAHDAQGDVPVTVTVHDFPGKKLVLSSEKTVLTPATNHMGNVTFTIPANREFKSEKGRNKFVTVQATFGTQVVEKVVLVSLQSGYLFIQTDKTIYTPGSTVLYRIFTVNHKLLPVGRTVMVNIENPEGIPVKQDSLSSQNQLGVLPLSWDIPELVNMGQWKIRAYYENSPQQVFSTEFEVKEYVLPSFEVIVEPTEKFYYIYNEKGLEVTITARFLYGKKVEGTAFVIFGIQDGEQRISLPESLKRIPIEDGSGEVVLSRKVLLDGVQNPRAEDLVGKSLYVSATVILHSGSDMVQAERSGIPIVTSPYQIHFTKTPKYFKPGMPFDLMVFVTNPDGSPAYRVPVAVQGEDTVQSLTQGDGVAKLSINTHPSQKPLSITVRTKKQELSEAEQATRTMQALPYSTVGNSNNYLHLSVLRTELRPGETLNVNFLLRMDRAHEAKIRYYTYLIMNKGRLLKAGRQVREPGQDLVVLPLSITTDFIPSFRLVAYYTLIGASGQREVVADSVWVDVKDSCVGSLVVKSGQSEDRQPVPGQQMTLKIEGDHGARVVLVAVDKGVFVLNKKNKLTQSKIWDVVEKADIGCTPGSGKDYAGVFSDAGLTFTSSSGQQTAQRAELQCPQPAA
# Chain of 6RG (Lolium perenne), B9U140 (B9U140 entry or part of it): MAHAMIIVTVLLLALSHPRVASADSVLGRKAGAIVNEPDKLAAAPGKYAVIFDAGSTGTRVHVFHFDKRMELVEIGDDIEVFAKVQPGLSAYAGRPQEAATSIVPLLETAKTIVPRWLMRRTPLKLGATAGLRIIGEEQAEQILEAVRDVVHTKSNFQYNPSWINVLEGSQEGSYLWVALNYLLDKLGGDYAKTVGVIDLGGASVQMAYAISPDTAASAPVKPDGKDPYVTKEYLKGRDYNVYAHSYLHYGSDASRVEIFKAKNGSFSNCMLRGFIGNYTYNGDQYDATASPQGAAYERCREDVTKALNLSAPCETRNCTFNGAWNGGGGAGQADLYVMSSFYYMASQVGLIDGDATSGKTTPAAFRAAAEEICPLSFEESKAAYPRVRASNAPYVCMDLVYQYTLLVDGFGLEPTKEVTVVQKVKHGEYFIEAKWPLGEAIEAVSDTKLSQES
row,Substance,glycan array binding signal (z-score)
1,"C3b (Homo sapiens), P01024",0.007
2,Avaren (Actinomycete K97),2.52
3,"SRLC (Mus musculus), Q8VIF6",-0.206

# Test system: Man(a1-2)Man(a1-3)[Man(a1-2)Man(a1-6)]Man
# Assay: as above
# Settings: glycan notation: IUPAC condensed, linker removed
# Summary of the method: as §1
row,Substance,glycan array binding signal (z-score)
1,"Neurocan (Homo sapiens), O14594",-0.053
2,Avaren (Actinomycete K97),3.5
3,"Siglec-8 (Homo sapiens), Q9NYZ4",-0.204
4,"6RG (Lolium perenne), B9U140",-0.266
